The test system of test [1] is Wnt5a (protein binding on small-molecule microarray). Kind of test: small molecules binding Wnt5a protein – biophysical, small-molecule microarray, 635/667 nm fluorescence, primary screen (AID 1142).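 Note: fluorescence read at 667 nm with signal to noise per printed feature.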 The note with it: 635 nm fluorescence, higher = more signal.
Test [2] is described as follows: ATP-based viability of Huh7 replicon cells – cell-based, CellTiter-Glo luminescence, basal, 48 h, cytotoxicity control for HCV replication inhibitor project, primary screen (AID 1143).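 Note: Huh7 hepatoma cells carrying a hepatitis C replication reporter with no stimulus; test concentration not given here.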 The following applies: higher = more signal, called active from +8 up or from −8 down. Background: Replicon systems follow genome replication, usually without infectious particles.
Test [3] is described as follows: Pseudomonas biofilm growth suppression – PAO1 strain, BacTiter-Glo luminescence, LB-PBS, primary screen (AID 1144). The note with it: P. aeruginosa PAO1 biofilm, 12 h, higher = more signal.
Test [4] is described as follows: basal CRE-LacZ reporter activity in PC12 – cell-based, unstimulated, primary screen (AID 1145). The note with it: no forskolin, luminescence, 4.5 h, higher = more signal, called active from +8 up or from −8 down.
Test [5] in a line: forskolin-driven CRE-LacZ activity in PC12 – cell-based, CRE-LacZ reporter, forskolin-stimulated, primary screen (AID 1146).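 Note: PC12 cells with 6xCRE LacZ reporter stimulated by forskolin 10 µM; beta-galactosidase reporter signal reflecting CREB driven transcription.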 The note with it: luminescence, 4.5 h, higher = more signal, called active from +8 up or from −8 down.
The target of test [6] is Streptavidin (Streptomyces avidinii) (UniProt P22629). Nature of the test: compounds binding control protein streptavidin – biophysical, small-molecule microarray, 635/667 nm fluorescence, artefact control for SMM compound annotation, primary screen (AID 1147).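 Note: signal reflects streptavidin binding to arrayed compounds as a control protein.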 The note with it: higher = more signal.
A short description of test [7]: probe aInhba binding on compound microarray – biochemical, small-molecule microarray, 635/667 nm fluorescence, primary screen (AID 1148).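 Note: score merges 667nm spot fluorescence with signal-to-noise for antibody binding to printed compounds.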 The following applies: higher = more signal.
Test [8] deals with Torsin-1A (Homo sapiens) (UniProt O14656). Kind of test: TOR1A wild-type binding on microarray – cell lysate, small-molecule microarray, lysate, 635/667 nm, primary screen (AID 1149). The note with it: COS7 hTOR1A-WT lysate, 635 nm fluorescence, higher = more signal.
The target is the same in test [9]. Kind of test: torsin A mutant lysate binding on microarrays – cell lysate, small-molecule microarray, COS7 lysate, 635/667 nm fluorescence, primary screen (AID 1150).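 Note: score pools 667 nm emission and signal to noise measuring lysate protein binding.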 The note with it: COS7 hTOR1A mutant lysate, 635 nm fluorescence, higher = more signal.
Test [10] concerns Sonic hedgehog protein (Shh). Nature of the test: Sonic hedgehog microarray binding compounds – biochemical, small-molecule microarray, 635/667 nm fluorescence, primary screen (AID 1151).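 Note: Shh protein binding to compounds spotted on small-molecule microarray slides; score combines spot fluorescence intensity with signal-to-noise across triplicate slides.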 The following applies: 635 nm fluorescence, higher = more signal.
A short description of test [11]: optical density shifts of acrAB sulA E. coli – strain DRC41, OD650, 48 h, E. coli filamentation inducer project, primary screen (AID 1152).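 Note: E. coli MC1000 strain DRC41 lacking acrAB efflux pump and sulA.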 The note with it: higher = more signal, called active from +8 up or from −8 down.
The nature of test [12]: probe aLefty1 binding on compound microarray – biochemical, small-molecule microarray, 635/667 nm fluorescence, primary screen (AID 1153).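 Note: score merges spot fluorescence with signal-to-noise ratio from the scanned slide images.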 The note with it: higher = more signal.
Test [13] is described as follows: plasmodial surface anion channel blockers, osmotic lysis – cell-based, P. falciparum Indochina, OD700, 1 h, primary screen (AID 1154). The note with it: P. falciparum Indochina infected RBC osmotic lysis, higher = more signal, called active from +8 up or from −8 down.
Test [14] can be described thus: plasmodial surface anion channel blockers, osmotic lysis – cell-based, P. falciparum Indochina, OD700, 2 h, primary screen (AID 1155).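 Note: lysis reports solute entry through the parasite surface anion channel PSAC.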 The note with it: P. falciparum Indochina infected erythrocytes, higher = more signal, called active from +8 up or from −8 down.
Test [15] is described as follows: changes in parasitized red cell lysis, either direction – P. falciparum Indochina, OD700, 3 h, PSAC antagonist project, primary screen (AID 1156). The following applies: P. falciparum-infected erythrocytes, osmotic lysis, higher = more signal, called active from +8 up or from −8 down.
Test [16] in a line: plasmodial surface anion channel blockers, osmotic lysis – cell-based, P. falciparum Indochina, OD700, 18 h, primary screen (AID 1157). The note with it: P. falciparum Indochina infected erythrocytes, osmotic lysis OD700, 18 h; higher = more signal, called active from +8 up or from −8 down.
Test [17] in a line: S6 kinase pathway phospho-S6 level changes – cell-based, A549, cytoblot, luminescence, serum-stimulated, primary screen (AID 1158).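 Note: serum-stimulated A549 lung adenocarcinoma cells; signal is phosphorylated S6 detected by cytoblot immunostaining with HRP secondary.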 The note with it: 5 h, higher = more signal.
Test [18] deals with NADPH oxidase 2 (Homo sapiens) (UniProt P04839). Kind of test: compounds shifting NOX2 Amplex Red fluorescence – cell-based, HEK293-NOX2, PMA-stimulated, NOX inhibitor project, primary screen (AID 1159). Note: test concentration not given here. The note with it: 45 min, higher = more signal, called active from +8 up or from −8 down.
The target of test [19] is NADPH oxidase 4 (Homo sapiens) (UniProt Q9NPH5). Nature of the test: compounds shifting NOX4 Amplex Red fluorescence – cell-based, HEK293-NOX4, tetracycline-induced, NOX inhibitor project, primary screen (AID 1160). The note with it: HEK293-NOX4, Amplex Red H2O2 fluorescence, 45 min; higher = more signal, called active from +8 up or from −8 down.
For test [20], the target named is NADPH oxidase 5 (Homo sapiens) (UniProt Q96PH1). Kind of test: compounds shifting NOX5 Amplex Red fluorescence – cell-based, HEK293-NOX5, NOX inhibitor project, primary screen (AID 1161). The note with it: HEK293-NOX5, ionomycin, 45 min, higher = more signal.

The source made the active and inactive calls. Unless noted, the rule behind the calls is not given here.

NADPH oxidase 2 (Homo sapiens), sequence (P04839 whole entry, looked up): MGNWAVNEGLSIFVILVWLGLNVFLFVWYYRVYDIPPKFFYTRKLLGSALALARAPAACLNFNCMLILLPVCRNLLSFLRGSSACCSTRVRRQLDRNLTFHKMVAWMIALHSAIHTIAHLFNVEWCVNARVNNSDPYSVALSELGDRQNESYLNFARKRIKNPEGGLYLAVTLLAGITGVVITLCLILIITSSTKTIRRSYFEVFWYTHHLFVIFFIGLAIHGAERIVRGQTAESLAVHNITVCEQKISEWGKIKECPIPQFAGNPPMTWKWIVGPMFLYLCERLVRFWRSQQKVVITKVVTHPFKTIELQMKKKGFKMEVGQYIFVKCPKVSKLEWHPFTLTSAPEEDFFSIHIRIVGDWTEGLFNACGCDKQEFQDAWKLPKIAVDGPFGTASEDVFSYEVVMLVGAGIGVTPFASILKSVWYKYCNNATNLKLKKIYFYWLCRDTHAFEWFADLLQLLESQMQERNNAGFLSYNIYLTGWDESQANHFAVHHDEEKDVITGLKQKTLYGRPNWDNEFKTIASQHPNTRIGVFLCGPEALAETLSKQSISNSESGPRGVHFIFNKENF
NADPH oxidase 5 (Homo sapiens), sequence (Q96PH1 whole entry, looked up): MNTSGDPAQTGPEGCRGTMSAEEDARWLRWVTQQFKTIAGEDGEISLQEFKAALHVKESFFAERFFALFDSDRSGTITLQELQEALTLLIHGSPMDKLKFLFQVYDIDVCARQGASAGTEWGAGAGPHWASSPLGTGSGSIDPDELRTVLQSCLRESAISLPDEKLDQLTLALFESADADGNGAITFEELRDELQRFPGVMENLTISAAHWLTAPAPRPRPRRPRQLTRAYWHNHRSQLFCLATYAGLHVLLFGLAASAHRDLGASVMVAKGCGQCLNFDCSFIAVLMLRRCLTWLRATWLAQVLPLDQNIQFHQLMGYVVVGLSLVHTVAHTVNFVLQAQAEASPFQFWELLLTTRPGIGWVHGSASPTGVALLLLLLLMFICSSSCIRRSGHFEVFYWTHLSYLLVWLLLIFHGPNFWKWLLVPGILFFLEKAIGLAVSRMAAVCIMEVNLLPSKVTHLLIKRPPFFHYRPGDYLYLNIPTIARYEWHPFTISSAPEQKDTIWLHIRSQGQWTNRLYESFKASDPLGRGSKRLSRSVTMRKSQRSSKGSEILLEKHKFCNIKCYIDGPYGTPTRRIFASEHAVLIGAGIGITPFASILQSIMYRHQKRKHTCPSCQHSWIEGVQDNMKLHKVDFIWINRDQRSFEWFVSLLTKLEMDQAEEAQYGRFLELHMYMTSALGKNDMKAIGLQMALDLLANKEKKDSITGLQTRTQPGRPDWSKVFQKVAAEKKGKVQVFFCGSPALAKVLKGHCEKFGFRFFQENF
NADPH oxidase 4 (Homo sapiens), sequence (Q9NPH5 whole entry, looked up): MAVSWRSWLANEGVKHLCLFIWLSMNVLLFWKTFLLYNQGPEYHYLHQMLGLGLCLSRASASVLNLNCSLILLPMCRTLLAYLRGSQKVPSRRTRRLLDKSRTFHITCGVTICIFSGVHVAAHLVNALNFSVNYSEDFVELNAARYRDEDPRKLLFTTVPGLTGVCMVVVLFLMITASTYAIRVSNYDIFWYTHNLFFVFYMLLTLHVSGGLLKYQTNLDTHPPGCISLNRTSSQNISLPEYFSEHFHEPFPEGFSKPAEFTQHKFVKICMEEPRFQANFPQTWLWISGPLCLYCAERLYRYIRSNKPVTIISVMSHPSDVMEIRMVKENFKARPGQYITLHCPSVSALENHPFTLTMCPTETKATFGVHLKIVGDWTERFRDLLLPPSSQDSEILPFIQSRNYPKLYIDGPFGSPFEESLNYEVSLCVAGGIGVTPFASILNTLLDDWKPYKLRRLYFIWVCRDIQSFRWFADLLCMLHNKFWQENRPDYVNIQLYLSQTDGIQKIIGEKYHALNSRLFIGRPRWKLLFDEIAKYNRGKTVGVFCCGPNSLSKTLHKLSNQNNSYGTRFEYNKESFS
Torsin-1A (Homo sapiens), sequence (O14656 whole entry, looked up): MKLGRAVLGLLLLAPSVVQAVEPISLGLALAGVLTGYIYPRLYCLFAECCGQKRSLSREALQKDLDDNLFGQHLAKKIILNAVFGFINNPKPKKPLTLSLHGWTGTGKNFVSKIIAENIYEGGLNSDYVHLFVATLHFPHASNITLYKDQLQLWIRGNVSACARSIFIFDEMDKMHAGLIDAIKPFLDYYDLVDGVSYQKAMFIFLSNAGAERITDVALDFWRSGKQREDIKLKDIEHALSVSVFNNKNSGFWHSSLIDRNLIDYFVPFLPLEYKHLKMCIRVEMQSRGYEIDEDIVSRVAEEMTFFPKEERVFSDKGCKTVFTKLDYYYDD
Streptavidin (Streptomyces avidinii), sequence (P22629 whole entry, looked up): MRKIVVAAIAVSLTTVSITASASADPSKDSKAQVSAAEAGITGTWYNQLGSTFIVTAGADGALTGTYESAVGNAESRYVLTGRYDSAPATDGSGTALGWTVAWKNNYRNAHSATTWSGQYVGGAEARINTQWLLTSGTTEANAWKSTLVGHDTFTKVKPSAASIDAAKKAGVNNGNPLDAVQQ

Consider `COCCOC(=O)N1C(=O)[C@@]2(c3cc(C#CCCO)ccc31)[C@H](c1ccc(O)cc1)N1[C@H](c3ccccc3)[C@H](c3ccccc3)OC(=O)[C@H]1[C@@H]2C(=O)Nc1nc2ccccc2s1`, for which the composite z-score in test [1] was 0.607; in test [6] it was 0.996; in [7], -0.0062; with Torsin-1A (Homo sapiens) [8] it was -0.0624; with Torsin-1A (Homo sapiens) [9], 0.236; in [10], 2.03. In [12], this compound yielded a composite z-score of 0.345. Moreover, the z-score in test [2] is -2.49 (inactive); in test [3], -1.24 (inactive); in [4], -1.7 (inactive); in test [5], -0.0062 (inactive); in test [11] it was 1.45 (inactive); in test [13], 2.22 (inactive). In addition, the z-score was 1.59 (inactive) in test [14]; 0.577 (inactive) in [15]; 1.73 (inactive) in test [16]; 0.897 in test [17]; 0.928 (inactive) in test [18]; -0.161 (inactive) in test [19]. In addition, the z-score in [20] amounted to 1.21.

Take `C=CCC(OC(C)=O)[C@@H]1[C@@H](N(Cc2ccc(-c3cccc(C(F)(F)F)c3)o2)C(=O)Cc2ccc(F)cc2)c2cc(OCCCO)ccc2N1C(=O)c1ccc(-c2ccccc2)cc1` (stereo partly specified): the composite z-score is -0.206 in test [1]; 0.0628 in test [6]; -0.157 in test [7]; -0.53 with Torsin-1A (Homo sapiens) [8]; -0.253 in the test with Torsin-1A (Homo sapiens) [9]; 0.475 in test [10]. The same compound had a composite z-score in test [12] of -0.0489. Besides, the z-score in test [2] is -0.072 (inactive); in test [3], -0.581 (inactive); in test [4], 0.6 (inactive); in test [5], 0.875 (inactive); in [11] it was -1.01 (inactive); in test [13] it was 1.23 (inactive). In addition, the z-score in test [14] is -0.401 (inactive); in [15], -0.642 (inactive); in [16], -0.255 (inactive); in test [17], -0.0924; in [18], -0.0336 (inactive); in test [19], 1.1 (inactive). Also, the z-score in test [20] is 1.29.

Consider `O=C1OCC=C[C@H]2OC34C=CCN(Cc5ccccc5)C(=O)[C@H]3N(CCO)C(=O)[C@@H]4[C@@H]12` (stereo partly specified), for which the composite z-score in test [1] was -0.744; in test [6] it was -1.09; in test [7] it was -0.307; with Torsin-1A (Homo sapiens) [8] it was -2.02; with Torsin-1A (Homo sapiens) [9] it was -0.768; in [10], -0.722. Also, the composite z-score in test [12] is -0.0104. For the same compound, the z-score in test [2] was 0.154 (inactive); in test [3] it was -0.992 (inactive); in test [4], -1.31 (inactive); in test [5], -0.773 (inactive); in test [11], 2.41 (inactive); in [13] it was 0.286 (inactive). Besides, the z-score in test [14] was -0.44 (inactive); in test [15] it was -1.32 (inactive); in test [16], -1.34 (inactive); in test [17], 0.262; in test [18], 1.53 (inactive); in test [19] it was 1.18 (inactive). Besides, the z-score in test [20] worked out at 1.75.

On to `C#CCCCON=C1C[C@@H](O)[C@@H](O)[C@@H]2[C@@H]3C(=O)N(Cc4ccc5c(c4)OCO5)C(=O)[C@@H]3CC[C@@H]12`, for which the composite z-score in [1] was -0.323; in [6], 0.571; in [7], -0.0245; with Torsin-1A (Homo sapiens) [8], -0.345; with Torsin-1A (Homo sapiens) [9], -0.151; in test [10], 0.9. In test [12], this compound registered a composite z-score of 0.137. Moreover, the z-score in [2] is -0.209 (inactive); in test [3], 1.86 (inactive); in test [4] it was -0.56 (inactive); in test [5], -0.157 (inactive); in test [11] it was 0.741 (inactive); in test [17], -0.0259. Moreover, the z-score in test [18] is 0.192 (inactive); in test [19] it was 0.773 (inactive); in test [20] it was -0.019.
